About 6,100 (1.1%) of roughly 580,000 compounds were called active. Roughly 15% stayed inconclusive and do not appear here. The call rests on the fitted dose curve; in most records, active means well fitted inhibition curve with a large enough effect; inconclusive means small, poorly fitted or top-dose-only effect, or another doubt; inactive means no such curve, though single readings can be large or run the other way. Shown is part of a subset that was picked to be rich in actives. Where a call stands in place of a potency, no number is given.
Molecular target: Polyunsaturated fatty acid lipoxygenase ALOX12 (Homo sapiens) (UniProt P18054)
Sequence (P18054 whole entry, looked up): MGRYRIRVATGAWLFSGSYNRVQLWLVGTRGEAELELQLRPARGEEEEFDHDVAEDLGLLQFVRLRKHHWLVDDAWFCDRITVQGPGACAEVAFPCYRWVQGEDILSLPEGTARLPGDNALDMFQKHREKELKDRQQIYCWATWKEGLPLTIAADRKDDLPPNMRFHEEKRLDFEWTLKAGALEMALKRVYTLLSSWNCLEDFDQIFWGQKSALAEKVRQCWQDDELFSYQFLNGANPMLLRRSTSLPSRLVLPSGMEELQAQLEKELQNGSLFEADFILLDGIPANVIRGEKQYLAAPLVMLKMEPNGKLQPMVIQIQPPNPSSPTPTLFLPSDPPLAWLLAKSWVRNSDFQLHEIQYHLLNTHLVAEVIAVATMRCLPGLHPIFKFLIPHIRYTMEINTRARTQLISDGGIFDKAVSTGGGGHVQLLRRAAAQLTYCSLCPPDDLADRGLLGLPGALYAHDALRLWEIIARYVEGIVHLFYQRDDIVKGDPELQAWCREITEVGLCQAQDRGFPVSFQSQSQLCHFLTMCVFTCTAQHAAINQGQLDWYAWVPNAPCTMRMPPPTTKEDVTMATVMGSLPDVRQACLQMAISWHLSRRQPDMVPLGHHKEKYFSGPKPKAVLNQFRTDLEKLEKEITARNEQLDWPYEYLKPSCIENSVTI
Test: Primary qHTS assay for inhibitors of human arachidonate 12S-lipoxygenase (ALOX12): Round 2
Details: purified 12hLO, xylenol orange hydroperoxide absorbance; series mostly up to 108 µM
From the text: Assay Provider: Theodore R. Holman Ph.D. University of California, Santa Cruz, California Human lipoxygenase 12hLO is a member of the closely related lipoxygenase family of enzymes which catalyze the site-specific oxidation of arachidonic acid to various hormone precursor molecules and as such is a candidate for drug development in a variety of disease areas, such as cancer and inflammation. Inhibition of 12hLO activity was screened by utilizing arachidonic acid as a substrate. The extent of hydroperoxide product formation was measured by a secondary chromogenic reaction in which xylenol orange (XO, Sigma-Aldrich, cat. number 39,818-7) reacts with the ferric ions produced from the reaction between the hydroperoxide and ferrous ions. The Fe (III)-XO complex is characterized with red-shifted absorbance at 560 nm. A purified preparation of human 12hLO was supplied by Dr. Holman laboratory, University of California, Santa Cruz.
PROTOCOL TABLE SEQUENCE No. (e.g., 1, 2, 3, etc.); […] (e.g., Cells, Incubation, Reagent, etc.); VALUE; DESCRIPTION 1; Enzyme; 3 uL; 150 nM 12hLO enzyme solution dispensed in 1536-well Greiner black, clear bottom plates. 2; Compound; 23 nL; compounds and controls were added. 3; Incubate; 15 min; room temperature. 4; Substrate; 1 uL; 40 uM arachidonic acid (final concentration). 5; Incubate; 30 min; room temperature. 6; Reagent; 4 uL; Fe-XO solution was added to each well. 7; Incubation; 30 min; room temperature 8; Detector; absorbance; Read 1 at 405 nm absorbance using ViewLux (Perkin-Elmer) CCD imager. 9; Detector; absorbance; Read 2 at 573 nm absorbance using ViewLux (Perkin-Elmer) CCD imager. NOTES (numbers refer to sequence above) 1; 150 nM 12hLO (final concentration) in buffer solution (25 mM Hepes, 0.01% Triton X-100, pH 7.0) was dispensed in columns 1, 2, 5-48. Column 1 is neutral (100% activity). Buffer only was dispensed in columns 3 and 4 as no enzyme negative controls. The plates were covered with metal lids with gas-exchange holes. 2; Compounds were pin transferred via a Kalypsys Pin Tool (Wako USA) in column 5-48. Control compound was transferred in column 2, titration of nordihydroguaiaretic acid (NDGA, Sigma-Aldrich, N5023) with top concentration of 20 mM in DMSO then 1:3 dilution in duplicate. Dilution factor of 23 nL into 4 uL final assay volume. 3; Covered assay plates were incubated for 15 min at room temperature. 4; Substrate was added to start the reaction; 40 uM arachidonic acid (Sigma-Aldrich, St. Louis, MO) was dispensed throughout the plate. 6; Chromogenic detection reagent solution (divalent iron/xylenol orange, Fe-XO) was added to each well: 200 uM xylenol orange, 300 uM ferrous ammonium sulfate prepared freshly in 50 mM sulfuric acid. 8, 9; Two absorbance readouts were obtained at 405 nm and at 573 nm using a ViewLux high-throughput CCD plate imager (Perkin-Elmer). The 573 to 405 (Read 2 / Read 1) absorbance ratio was used to compute reaction progress.
Potency means the concentration at half of the fitted maximal effect.

Row | Structure (SMILES) | Potency
1 | CCOC(=O)C(NC(=O)c1ccccc1)(OC(C)C)C(F)(F)F (stereo unspecified) | inactive
2 | COc1ccccc1CNC(=O)c1ncoc1-c1cccc(C)c1 | inactive
3 | Cc1ccccc1CN1CCCn2nc(C)c(-c3cccnc3N3CCOCC3)c21 | 28.2 µM (active)
4 | CCOc1ccc(C(=O)N2c3ccccc3NC(=O)C2CC(=O)Nc2cccc(C(F)(F)F)c2)cc1 (stereo unspecified) | inactive
5 | Cc1ccccc1-c1cc(=O)c2cc(NC(=O)c3ccccc3F)ccc2o1 | inactive
6 | Cc1ccc(NC(=O)c2cccc(CS(C)=O)c2)c(C)c1 (stereo unspecified) | inactive
7 | O=[N+]([O-])c1ccc(Oc2ccc3ccncc3c2)cc1C(F)(F)F | inactive
8 | CCCNC(=O)c1cn(-c2ccccc2)nc1-c1cccnc1 | inactive
9 | O=C(/C=C/c1ccccc1O)c1ccc(Cl)cc1Cl | 39.8 µM (active)
10 | C=CCn1c(N2CCC(C(N)=O)CC2)nc2c1c(=O)[nH]c(=O)n2C | inactive
11 | NCCCNC(=S)NCCCN(Cc1ccc(Cl)cc1)c1ccc(Br)cn1 | 39.8 µM (active)
12 | O=C(c1ccc2ncccc2c1)N1CCC2(CC1)NCCc1c2[nH]c2ccccc12 | inactive
13 | O=C(COc1ncnc2c(Cl)cc(Cl)cc12)Nc1cc(F)ccc1F | inactive
14 | CN1CCN(C(=O)CCCC(=O)O)CC1 | inactive
15 | COc1ccc(N2CCN(c3nc(-c4ccccc4F)nc4ccccc34)CC2)cc1 | inactive
16 | CCCn1c(-n2nc(C)cc2C)nc2c1c(=O)n(CCN1CCCCC1)c(=O)n2C | inactive
17 | COc1ccc2cc(S(=O)(=O)c3ccc(Cl)c(Cl)c3)c(=O)oc2c1 | inactive
18 | CCc1ccc(C(=O)Nc2ccccc2C#N)s1 | inactive
19 | CCOC(=O)c1c(C)c(CCC(=O)NCCN2CCOCC2)c(C)n1C | inactive
20 | O=C(OCc1ccc(F)cc1)c1cnc2ccccc2n1 | 1.26 µM (active)
21 | CCOC(=O)CSc1nnc(NC(=O)C2CC(=O)N(c3ccc(F)cc3)C2)s1 (stereo unspecified) | 39.8 µM (active)
22 | O=C(NCC1CCCCO1)C1(Oc2ccc(Cl)cc2)CCNCC1 (stereo unspecified) | inactive
23 | COC(=O)C1CCCCN1S(=O)(=O)c1cc(Cl)ccc1Cl (stereo unspecified) | inactive
24 | CCN(c1ccc(-c2csc(-c3ccccc3)n2)cc1)S(C)(=O)=O | inactive
25 | Cc1cccc(C)c1Nc1nc(-c2ccccc2)cs1 | inactive
26 | CC(=O)CCc1ccc(OCC(O)CNC(C)(C)CO)cc1 (stereo unspecified) | inactive

Row | Structure (SMILES) | Potency
27 | Cc1csc2nc(COc3ccc(NC(=O)COc4ccccc4)cc3)cc(=O)n12 | inactive
28 | CC1(c2ccccc2)N(Cc2ccc(O)cc2)C(=O)OC12CCN(Cc1ccc(C#N)cc1)CC2 (stereo unspecified) | inactive
29 | O=C(NCC1CCN(c2cc(-c3ccc(Cl)cc3)[nH]n2)CC1)c1ccc2nc[nH]c2c1 | inactive
30 | CCCC1CCC(c2ccc(-c3ccc4c(n3)CCC(CCC)C4)cc2)CC1 (stereo unspecified) | inactive
31 | Cc1ccc(-c2c3c(nc4sc5c(c24)CCC5)-c2cc(F)ccc2S(=O)(=O)C3)cc1 | inactive
32 | O=C(COc1ccc2ccccc2c1)Nc1nc2n(n1)C(c1ccc(Cl)cc1)CC(=O)N2 (stereo unspecified) | inactive
33 | O=C(CSc1ccc([N+](=O)[O-])cn1)Nc1ccc(N2CCOCC2)c(Cl)c1 | inactive
34 | CCn1c(SCC(=O)Nc2sc(C)c(C)c2C#N)nnc1C1CC1 | inactive
35 | COc1ccc(/C(O)=C2/C(=O)C(=O)N(CC3CCCO3)C2c2ccc(OC)c(OC)c2)cc1 (stereo unspecified) | 17.8 µM (active)
36 | Cn1c(=O)n(C)c2cc(SCc3ccco3)c(NC(=O)c3ccc(C(C)(C)C)cc3)cc21 | 8.91 µM (active)
37 | O=C(CSc1nnc(Cc2ccccc2)n1-n1cccc1)Nc1ccccc1 | inactive
38 | CCOc1ccc(S(=O)(=O)NCc2ccc3c(c2)OCO3)cc1C | inactive
39 | COc1nc(NCc2ccc(Cl)cc2)nc(OC)n1 | inactive
40 | COc1cccc(NC(=O)C2C(c3ccccc3)C2(Cl)Cl)c1 (stereo unspecified) | 35.5 µM (active)
41 | CC(=O)CCC1=C(C)CCCC1(C)C | inactive
42 | Cc1ccc([S+](=O)([O-])N2CCC3(CC2)CC(=O)N(c2ccccc2)c2ccccc2O3)cc1 | inactive
43 | CCOc1ccccc1N1CCN(c2nc(-c3cccnc3)nc3ccccc23)CC1 | inactive
44 | Cc1ccc(C(N)=O)c(OCc2coc(-c3ccccc3)n2)c1 | inactive
45 | CC1(C2CC2)NC(=O)N(CC(=O)Nc2cccc3cccnc23)C1=O (stereo unspecified) | inactive
46 | Cc1nc(C)c(-c2csc(NCCc3ccccc3)n2)s1 | 5.01 µM (active)
47 | Cc1nc(C)c(C(=O)N2CCCC(C(=O)NCc3ccccc3)CCNC(=O)CC2)s1 (stereo unspecified) | inactive
48 | CN1Cc2ncnc(NCc3cccs3)c2CN(c2ccccc2)C1=O | inactive
49 | Cc1ccc(N/N=C/C=C/c2ccccc2)cc1Cl | 2.82 µM (active)
50 | COC(=O)c1nc(-c2ccc(F)cc2)no1 | inactive
51 | Cc1ccc(S(=O)(=O)NCC(C)NS(C)(=O)=O)cc1 (stereo unspecified) | inactive
